Sampled rows, rich in hits. Any-hit rate of the full collection: about 17%.
TDP1 block: qHTS Assay for Inhibitors of Tyrosyl-DNA Phosphodiesterase (TDP1). recombinant TDP1, AlphaScreen DNA substrate cleavage. Tyrosyl-DNA phosphodiesterase 1 (Homo sapiens), Q9NUW8. 350,000 compounds, 0.28% hits. Potency, µM (doses to about 130 µM), actives largely listed as inhibitors; note: nearly all actives have a fitted effect of over 40% in size
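Tdp1 1 nM final; 15 min RT w/ cpd; substrate 15 nM, 5 min; beads 10 ug/ml, 10 min; AlphaScreen read. Neg ctrl: no enzyme.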
TDP1 cell noCPT: qHTS for Inhibitors of human tyrosyl-DNA phosphodiesterase 1 (TDP1): qHTS in cells in absence of CPT; DT40 Tdp1-/- hTDP1 cells, no CPT, ATP luminescence, 48 h; Potency, µM (series often up to 46.2 µM), most hits filed as inhibitors; 420,000 compounds, 15% hits; note: nearly all actives have a fitted effect of over 55% in size
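Luminescent ATP content (CellTiter-Glo) served as the growth readout. Knockout chicken DT40 cells expressing human TDP1 were exposed to compounds without camptothecin for a minimum 48 hr at 37 °C.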
ClpP mod: qHTS Assay for Activators of ClpP; 340,000 compounds, 1.9% hits; ATP-dependent Clp protease proteolytic subunit (Bacillus subtilis (strain 168)), P80244; purified B. subtilis ClpP, FRET peptide cleavage, 20 min; Potency, µM (series often up to 57.5 µM); AID 651965, 2013; active = well fitted falling curve with a large enough effect; inconclusive = small, poorly fitted or top-dose-only effect; inactive = no such curve, though single readings can be large or run the other way; note: the source files actives as falling curves though it sought activators and does not explain the sign; nearly all actives have a fitted effect of over 65% in size
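ClpP 10 microg/mL final, pH 8 Tris/KCl buffer with BSA, glycerol, Tween-20; compound pinned in; FRET-FV substrate; RT 20 min; Ex320/Em430; ΔFRET vs ADEP 5.8 microM, DMSO, no enzyme.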
DT40 TDP1 CPT: qHTS for Inhibitors of human tyrosyl-DNA phosphodiesterase 1 (TDP1): qHTS in cells in presence of CPT | Potency, µM (series often up to 46.2 µM), hits mostly inhibitors | 420,000 compounds, 12% hits | chicken DT40 Tdp1-/-;hTDP1 cells + 20 nM CPT, ATP luminescence, 48 h; note: nearly all actives have a fitted effect of over 55% in size
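Cell growth measured by CellTiter-Glo luminescence after a minimum 48 h, 37 C compound exposure with 20 nM CPT in Tdp1-knockout DT40 cells stably expressing hTDP1, seeded 400/well; qHTS titration format.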
Numbers stand for hits; . = inactive; ? = inconclusive; / = not tested or not shown; ! = not confirmed by another sample; [ ] = another dose, or the depositor's remark. Unless noted, calls come from the whole dose curve; as a rule, active = well fitted curve in the direction sought with a large enough effect; inconclusive = small, poorly fitted or top-dose-only effect, or another doubt; inactive = no such curve, though single readings can be large; an effect the other way counts as inactive or inconclusive.

SMILES | TDP1 block | TDP1 cell noCPT | ClpP mod | DT40 TDP1 CPT
O=C1NC(=O)C2(CCCc3ccc(N(CCCl)CCCl)cc32)N1 (configuration not stated) | / | 0.184µM | / | 0.411µM
COC(=O)c1ccc2ccn(CC(=O)NC(C)C)c2c1 | . | . | ? | .
CN(C)CC(C(=O)Cc1ccccc1)c1ccccc1 (configuration not stated) | / | 0.651µM | / | 0.92µM
NC(=O)Oc1ccc(Cc2ccccc2)cc1 | . | ? | / | .
COc1cc(/C=C2\C[C@H]3[C@@H]4CC=C5C[C@@H](N6CCCC6)CC[C@]5(C)[C@H]4CC[C@]3(C)[C@H]2O)cc(OC)c1OC | / | 5.17µM | . | 14.6µM
CC(=O)C1(c2ccccc2)CCN(C(=O)C2CCC(=O)N(CCc3cccc(F)c3)C2)CC1 (configuration not stated) | . | 23.1µM | . | .
COCCN1C(=O)NC(=O)/C(=C\c2ccc(Br)cc2)C1=O | . | ? | . | 20.6µM
CC1CCN(C(CC(=O)c2ccccc2)C(=O)c2ccccc2)CC1 (configuration not stated) | / | 2.1µM | / | 2.6µM
Cc1ccc([N+](=O)[O-])cc1 | . | . | . | .
COc1ccc(C)cc1NC(=O)CN1CCN(CC(=O)Nc2ccccc2F)CC1 | . | 14.6µM | . | 23.1µM
NC1CCc2cc(O)c(O)cc2C1 (configuration not stated) | . | 13µM | . | 20.6µM
Cc1nn(C(C)(C)C)c(C)c1/C=N/OC(=O)Nc1ccc(Cl)c(Cl)c1 | . | 16.4µM | . | 14.6µM
CCOc1ccc(N2C(=O)/C(=C/c3ccc(C)o3)C(=O)NC2=S)cc1 | / | 25.9µM | . | ?
CCN1CCN(C(=O)COc2ccc(S(=O)(=O)NC(C)C)cc2)CC1 | . | . | . | .
COC(=O)C1=C(c2ccc(OCc3ccccc3)cc2)C[C@@H]2CC[C@H]1N2C(=O)NCc1ccc([N+](=O)[O-])cc1 | . | 11.6µM | . | 20.6µM
C[C@H]1C(=O)O[C@@H]2CCN3CC=C(COC(=O)[C@](C)(O)[C@]1(C)O)[C@H]23 | . | ? | . | 12µM!
COc1cc2c(cc1OC)C(C(=O)N(C)C1CCCCC1)C1CCCCN1C2=O (configuration not stated) | . | ? | . | .
CC1CC(C)(O)CC(C(O)CC2CC(=O)NC(=O)C2)C1=O (configuration not stated) | / | 0.18µM | . | 0.18µM
CCCSP(=O)(OCC)SCCC | / | . | / | .
CO/C1=C\C(C)=C\[C@@H](C)[C@@H](O)[C@@H](C)C/C(C)=C/C=C\[C@H](OC)C([C@@H](C)[C@@H](O)[C@H](C)[C@@]2(O)C[C@@H](O)[C@H](C)C(C(C)C)O2)OC1=O (some centres not stated) | .[3.34 µM] | / | / | /
COC(=O)C1=C(c2ccc(S(C)(=O)=O)cc2)C[C@@H]2CC[C@H]1N2C(=O)NCc1ccc(C(F)(F)F)cc1 | / | ? | . | .
C[C@H](N)Cc1c[nH]c2ccc(O)cc12 | . | . | / | .
O=C(O)c1cc(Oc2ccc(C(F)(F)F)cc2Cl)ccc1[N+](=O)[O-] | . | . | . | .
COC(=O)C1CN(C#N)N(c2ccc(Cl)cc2)C12c1ccccc1-c1ccccc12 (configuration not stated) | . | 2.91µM | . | 3.26µM
CC1O[C@@H](OC2CC[C@@]3(C=O)C4CC[C@]5(C)C(C6=CC(=O)OC6)CC[C@@]5(O)C4CC[C@]3(O)C2)C(O)C(O)C1O (some centres not stated) | . | 0.581µM | / | 0.461µM
SMILES | TDP1 block | TDP1 cell noCPT | ClpP mod | DT40 TDP1 CPT
Cc1ccccc1OP(=O)(Oc1ccccc1C)N1CCOCC1 | / | ? | . | ?
NC(N)=NC(=O)c1nc(Cl)c(N)nc1N | . | 0.58µM! | . | 1.5µM!
COc1ccccc1N1CCN(C(=O)CCCn2c(=S)[nH]c3ccccc3c2=O)CC1 | / | 5.17µM | . | 8.2µM
CSc1ccccc1NP1(=O)OCC(C)([N+](=O)[O-])CO1 (configuration not stated) | / | ? | . | .
CCOc1ccc(Nc2c(S(=O)(=O)c3ccc(C)cc3)cnc3ccc(F)cc23)cc1 | . | ? | . | ?
COc1ccc2c(c1)c(CCN1CCOCC1)c(C)n2C(=O)c1cccc(Cl)c1Cl | . | / | / | /
NC(CCCP(=O)(O)O)C(=O)O (configuration not stated) | . | / | / | /
COc1ccc(N2CCN(c3ncnc4c3nc3n4CCCCC3)CC2)cc1 | . | ? | . | ?
CCCCCn1c(NC(=O)c2ccco2)c(C(=O)OCC)c2nc3ccccc3nc21 | . | 16.4µM | / | 20.6µM
Cn1c(=O)n(C)c2cc([N+](=O)[O-])c(N3CCNCC3)cc21 | . | . | . | .
CC(=O)c1ccc(NC(=O)c2sc3nc4c(cc3c2N)N2CCC4CC2)cc1 | . | / | . | /
COc1ccc(C(CC(=O)c2ccc3c(c2)OCO3)c2c(O)c3ccccc3oc2=O)cc1OC (configuration not stated) | / | 23.1µM | . | .
COc1ccccc1-n1c(-c2ccccc2)nc2ccccc2c1=O | / | ? | . | 16.4µM
c1cnc2ccc(C(c3nnnn3C3CCCCC3)N3CCN(C4CCCCC4)CC3)cc2c1 (configuration not stated) | / | 13µM | . | 13µM
CCCC(=O)O[C@]1(C(=O)COC(=O)CC)[C@@H](C)C[C@H]2[C@@H]3CCC4=CC(=O)C=C[C@]4(C)[C@@]3(F)[C@@H](O)C[C@@]21C | / | 24µM | / | ?
COC(=O)C1=C(c2cccc(OCc3ccccc3)c2)C[C@@H]2CC[C@H]1N2C(=O)NCc1cccc(F)c1 | . | ? | . | ?
COCCCNC(=O)c1c(NC(=O)c2ccco2)n(Cc2ccccc2)c2nc3ccccc3nc12 | . | 25.9µM | 15.8µM | ?
COc1ccc2c(c1)CCC1[C@@H]2CCC2(C)[C@@H](NCCCCCCN3C(=O)C=CC3=O)CC[C@@H]12 (some centres not stated) | . | ? | / | ?
N#CN | . | . | / | .
CC(C)C[C@H]1CN([C@@H](CC(C)C)CN2CCCC2CN2C(=S)NC[C@@H]2Cc2ccc(O)cc2)C(=S)N1CC1CCCCCC1 (some centres not stated) | / | 18.4µM | . | 18.4µM
Cc1ccc(S(=O)(=O)N(CC(=O)NCCSc2ccc(Cl)cc2)c2ccccc2C)cc1 | . | 23.1µM | . | 20.6µM
Cc1cccc(-c2nc(CN3C(=O)CN=C(c4ccccc4)c4ccccc43)c(C)o2)c1 | . | ? | . | ?
Clc1ccccc1CNC1CN2CCC1CC2 (configuration not stated) | . | . | . | ?
C[C@H](CO)N1C[C@H](C)[C@@H](CN(C)S(=O)(=O)c2cccs2)Oc2ccc(NC(=O)Nc3ccc(C(F)(F)F)cc3)cc2C1=O | . | 18.4µM | . | 16.4µM
C[C@]12CCC3C(CC[C@]4(O)CC(O)CC[C@@]34C=O)[C@]1(O)CCC2C1=CC(=O)OC1 (some centres not stated) | . | . | / | .
O=C(Oc1ccccc1)N1CCC2(CCCN(C(c3ccccc3)c3ccccc3)C2)CC1 | / | . | / | .
